Compound activity: PubChem, National Center for Advancing Translational Sciences (NCATS)
Nrf2 inh – blocks Nrf2 signaling. A549 ARE-Fluc reporter, luciferase luminescence, 18-24 h. Potency, µM (highest dose often 46 µM), for inactives: top-dose activity change, negative = inhibition, usual class: inhibitors. hit rate 2.1% among 360,000. AID 504444; further: potency means the concentration at half of the fitted maximal effect; on the % scale 0 is the no-effect control and ±100 the full control effect; nearly all actives have a fitted effect of over 60% in size
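Two sequential reads on A549 ARE_Fluc cells exposed to compound for 18-24 h: a CellTiter-Fluor fluorescence read for viability, then a luciferase luminescence read for Nrf2/ARE activity.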
Nrf2 activator – Nrf2 pathway activation; AREc32 ARE-luciferase reporter (MCF7-derived line), luminescence, 24 h; Potency, µM (titrated, usually from 46.1 µM), inactives show at the highest dose activation, actives largely listed as activators; hit rate 0.31% among 410,000; AID 624171; further: potency means the concentration at half of the fitted maximal effect; % of control where 0% means no effect; nearly all actives have a fitted effect of over 65% in size
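ARE activation measured as luciferase luminescence (Steady-Glo, 30 min RT) in AREc32_Fluc cells after 24 hr compound exposure at 37 deg C, 5% CO2; cells seeded overnight at 1000/well in OPTI-MEM, 5% FBS.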
A549 tox – counter-screen for Nrf2 inhibitors: cytotoxicity in A549 cells | A549 ARE-Fluc cells, CellTiter-Fluor viability, 18-24 h | Potency, µM (highest dose often 46 µM), inactives show top-dose activity change, negative = cytotoxicity, usual class: inhibitors | hit rate 0.16% among 390,000; further: potency means the concentration at half of the fitted maximal effect; on the % scale 0 is the no-effect control and ±100 the full control effect
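A549 ARE_Fluc cells in 5% FBS OPTI-MEM were exposed to compounds in concentration-response for 18-24 h at 37 deg C. Viability was read by CellTiter-Fluor fluorescence (Ex 405/Em 525) after 30 min, before the luciferase read.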
ALOX12 inh – ALOX12 (human) lipoxygenase inhibition | purified 12hLO, xylenol orange hydroperoxide absorbance | Potency, µM (titrated, usually from 108 µM), for inactives: top-dose activity change, negative = inhibition, actives largely listed as inhibitors | hit rate 1.1% among 580,000 | AID 1671190; further: potency means the concentration at half of the fitted maximal effect; on the % scale 0 is the no-effect control and ±100 the full control effect
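Hydroperoxide product was detected by ferrous iron/xylenol orange as the 573 to 405 nm absorbance ratio. Arachidonic acid at 40 uM (final) was turned over for 30 min at room temperature by 150 nM human 12hLO, pH 7.0 Hepes buffer, after 15 min compound preincubation.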
ERG-DNA inh – inhibitors of human ERG Ets domain-DNA interaction. AID 624246. Potency, µM (highest dose often 76.9 µM), for the others: at the top dose FP activity, negative = inhibition, usual class: inhibitors. hit rate 0.028% among 370,000. P11308. fluorescence polarization, His-ERG Ets domain / labelled DNA; active means well fitted inhibition curve with a large enough effect in the polarisation, with a control signal flat; inconclusive means small, poorly fitted or top-dose-only effect, or effect the other way, or a change in a side signal; inactive means no such curve, though single readings can be large or run the other way; the % refers to the polarisation;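 further: polarization taken with two DNA probes labelled with fluorescein and Texas red; potency means the concentration at half of the fitted maximal effect; % of control where 0% means no effect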
Target sequence (P11308 whole entry, looked up, the tested form may be a part): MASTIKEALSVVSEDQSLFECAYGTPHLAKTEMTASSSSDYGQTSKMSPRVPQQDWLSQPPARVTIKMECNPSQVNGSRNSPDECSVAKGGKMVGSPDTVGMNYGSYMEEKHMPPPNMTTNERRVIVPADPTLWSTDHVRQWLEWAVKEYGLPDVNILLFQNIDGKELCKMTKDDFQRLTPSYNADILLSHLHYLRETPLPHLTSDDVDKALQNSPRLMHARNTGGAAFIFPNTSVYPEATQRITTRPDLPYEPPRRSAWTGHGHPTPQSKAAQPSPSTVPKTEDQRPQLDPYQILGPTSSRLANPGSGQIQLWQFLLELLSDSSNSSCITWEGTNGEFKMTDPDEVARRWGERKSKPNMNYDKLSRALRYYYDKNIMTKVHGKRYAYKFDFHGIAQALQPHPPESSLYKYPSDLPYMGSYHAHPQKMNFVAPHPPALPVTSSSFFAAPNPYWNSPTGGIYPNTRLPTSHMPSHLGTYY
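His-tagged ERG Ets domain (1 uM in the protein solution; 300mM KCl, 50mM Tris-HCl, 1mM EDTA, 1mM DTT, pH 7.5) received compound, then a probe mix of 5 nM fluorescein-DNA and 100nM Texas-615-DNA. Fluorescence polarization was read for both dyes.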
LDHA block – inhibitors of human lactate dehydrogenase A. P00338. purified LDHA, NADH/diaphorase-resazurin fluorescence; hits give low values. activity change, % (values are at about 110 or 230 µM). hit rate 0.15% among 480,000; in the data active means activity change below about -30%; inconclusive means mostly about -25% to -30%;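 further: plate controls were DMSO wells for no effect and wells without enzyme for full effect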
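LDH5 2 nM; NADH 0.06 mM, pyruvate 0.2 mM; 200 mM Tris pH 7.4, EDTA, Tween-20; 5 min RT. Detection: diaphorase 0.133 mg/mL + resazurin 37 µM, fluorescence ex540/em590 at 0 and 20 min; normalized to enzyme-free and DMSO wells.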
* marks the source's active call; other numbers are inactive results; ? = inconclusive; . = no result shown; [ ] = dose if it differs, or a comment. Rows were chosen to be rich in hits. Some 2.7% of all compounds tested hit in one or more screens of this group. Unless noted, the call rests on the fitted dose curve; in most records, active means well fitted curve in the direction sought with a large enough effect; inconclusive means small, poorly fitted or top-dose-only effect, or another doubt; inactive means no such curve, though single readings can be large; an effect the other way counts as inactive or inconclusive.

SMILES	Nrf2 inh	Nrf2 activator	A549 tox	ALOX12 inh	ERG-DNA inh	LDHA block
CC1OC(CC(=O)O)CC2=C1C(=O)c1c(O)cccc1C2=O (stereo not drawn)	21µM*	-1%	15µM*	?	8%	45
O=C(NCC(c1cccs1)N1CCCCCC1)c1cc(=O)c2ccc(Br)cc2o1 (stereo not drawn)	.	.	.	-16%	.	-31*
COc1ccc(-n2nnnc2C2CCN(S(=O)(=O)c3ccc(NC(C)=O)cc3)CC2)cc1	9.2µM*	-1%	-20%	-24%	4%	-2
O=C1O/C(=C\c2ccccc2)c2ccccc21	2%	8%	1%	-1%	-2%	-3
CCOc1ccccc1Oc1c(C(F)(F)F)oc2cc(OC(=O)C(C)C)ccc2c1=O	.	.	.	?	.	2
Cn1nnc(NC(=S)NC(=O)c2cccc3ccccc23)n1	5%	0%	-2%	0.63µM*	-3%	-3
CCCN1CCCCC12Cc1ccccc1CN(C(=O)c1c(C)noc1C)C2 (stereo not drawn)	.	.	.	11%[6.33 µM]	.	.
COc1cccc(NC(=O)/C=N/O)c1	.	.	.	10%	.	9
C=CCNc1nc(C(=O)OC(C)C(=O)NCC(=O)Nc2c(C)cccc2C)cs1 (stereo not drawn)	.	.	.	?	.	7
CCc1nnc(NC(=O)Cc2ccc(S(=O)(=O)N3CCCCC3)cc2)s1	21µM*	-1%	-13%	-6%	5%	-7
CC1CCCCN1S(=O)(=O)c1ccc(C(=O)Nc2ccc(Cl)c3ncsc23)cc1 (stereo not drawn)	.	.	.	-8%	.	-6
CCN(CC)C(=O)CN(c1cc2c(cc1OC)oc1ccccc12)S(=O)(=O)c1ccccc1	16µM*	-1%	?	-19%	2%	-2
CCOC(=O)Nc1ccc2c(CN3CCC(C(N)=O)CC3)cc(=O)oc2c1	.	.	.	?	.	12
CCOC(=O)CNCCC(=O)c1ccc(Br)cc1	4%	?	0%	28µM*	4%	-6
COc1cc(/C=N/NC(=O)C(=O)/C=C2\NC3(CCCC3)Cc3ccccc32)ccc1O	-19%	2%	-10%	0%	15%	0
O=S(=O)(NCc1ccc(N2CCOCC2)nc1)c1ccc(Cl)c(Cl)c1	.	.	.	1%	.	-6
O=Cc1sc(Nc2ccccc2)nc1Cl	9%	14µM*	3%	-12%	27%	-3
COc1ccc(NC(=O)N2CCC(C(=O)c3ccc(F)cc3)CC2)cc1	-15%	0%	10%	-13%	-8%	7
Cc1cc(NC(=O)c2sc(Nc3cccc(C(F)(F)F)c3)nc2N)no1	16µM*	3%	?	27%	-13%	-17
O=C(NCc1cccc(C(F)(F)F)c1)C1CCN(C(=O)/C=C/c2ccccc2)CC1	.	.	.	12%	.	4
CCOC(=O)N1CCC(N2C(=O)c3ccccc3C2Nc2ccccc2C)CC1 (stereo not drawn)	12%	4%	-2%	23%	-4%	3
O=C(O)Cn1cc(C(=S)N2CCOCC2)c2ccccc21	5%	-1%	13%	10µM*	-6%	1
CCCCCCCCCCCCc1ccc(-c2ccc(CC)cn2)cc1	.	.	.	-1%	.	-7
Oc1ccc(N=Cc2ccc(O)c(O)c2)cc1	2%	22%	-5%	.	-12%	39
N#CC(c1ccncc1)(c1ncc(C(F)(F)F)cc1Cl)N1CCOCC1 (stereo not drawn)	-13%	3%	-21%	45µM*	-2%	-5
Cc1nc2ccc(NC(=O)Cc3cccc(C(F)(F)F)c3)cc2s1	.	.	.	40µM*	.	8
COC(=O)c1c(C)oc2ccc(N(C(=O)Oc3ccccc3)S(=O)(=O)c3ccc(Cl)c([N+](=O)[O-])c3)cc12	-12%	0%	-16%	.	-3%	0
CN(C)CCCNC(=O)c1cc(-c2ccc(-c3ccccc3)cc2)nc2ccccc12	.	.	.	?	.	-1
COCCCN(C(=O)c1ccc(N2CCCC2=O)cc1)c1c(N)n(Cc2ccccc2)c(=O)[nH]c1=O	19%	0%	-5%	10%	1%	-4
